The structures appear in SMILES notation. Several values for one entry are separate records, joined by “and”; a condition that tells them apart may be missing. Equal values may be shown once. This is part of a sample that, as a whole, favours compounds with a hit. Of some 83,000 tested, about 20% had one in any assay.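 Results are percent growth after 48 hours of single-concentration exposure. 100 means growth as in untreated cells, lower positive values show inhibition; negative values down to -100 show cell death.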 A number with no mark means an inactive call. Activity calls are given as the source filed them. The calls were made as follows: active = growth percent below 10; inactive = the rest.

The test relates to HL-60(TB) leukemia. In words: NCI-60 one-dose screen, 48 h (100 = growth as untreated, 0 = no growth, -100 = all killed). The note with it: 10 µM unless noted.
`ON=C1CCCCCCCC1`: the growth is 61.9% and 105%.

For `COc1ccc(-c2cn[nH]c2-c2ccc(OC)c(O)c2)cc1`, the growth is 46.1%.

On to `COC(=O)c1ccc(C(=O)Nc2ccccc2N)cc1`, for which the growth is -18.5% (active).

On to `Cc1c(C)c(N2C(=O)C=CC2=O)c(C)c(C)c1N1C(=O)C=CC1=O`, for which the growth was 57.5%.

For the compound `CC#CC#Cc1cccc(=O)o1`, the growth is 18.1%.
